Screening data deposited in PubChem by National Center for Advancing Translational Sciences (NCATS).
Sm TGR block: blocks Schistosoma mansoni thioredoxin glutathione reductase | Q962Y6 | purified TGR, DTNB reduction, TNB absorbance 405 nm | Potency, µM (titrated, usually from 114 µM), usual class: inhibitors | hit rate 3% among 360,000; active = well fitted inhibition curve with a large enough effect; inconclusive = small, poorly fitted or top-dose-only effect; inactive = no such curve, though single readings can be large or run the other way; also: nearly all actives have a fitted effect of over 60% in size
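First, TGR (20 nM dispensed) and NADPH were mixed with compound. Second, a 15 min room-temperature incubation followed. Third, further NADPH and then DTNB were added to start the reaction. Finally, TNB absorbance was monitored kinetically.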
FMDV inh: foot and mouth disease virus antiviral activity. hit rate 1.2% among 410,000. Potency, µM (highest dose often 57.9 µM), usual class: inhibitors. FMDV antiviral cell-based qHTS. AID 1159524; calls by dose curve; tested in HEK293T cells; also: read-out not given here; nearly all actives have a fitted effect of over 45% in size
Shiga inhibitor: inhibitors of Shiga toxin in Vero cells | hit rate 9.2% among 290,000 | Vero cells, Shiga toxin protein synthesis inhibition reporter | inhibition, % at 38.7 µM; in the data active = inhibition mostly above about 28%, no sharp cut-off; inactive = mostly below about 43%
Cycloheximide cs: counter-screen hit for Shiga toxin inhibitors, cycloheximide; hit rate 12% among 300,000; AID 2314; cell reporter, cycloheximide protein synthesis inhibition counterscreen; max response, %; in the data active = max response mostly above about 13%, no sharp cut-off; inactive = mostly below about 14%; also: read at 38.3 µM for the half of the compounds with a filed dose
Each line names hits and unclear results; the compound was inactive in the other large screens. Sampled rows, rich in hits. Any-hit rate of the full collection: about 12%.

Cc1ccc(O)c(N=Cc2sc3ccccc3c2Cl)c1	Shiga inhibitor 73, Cycloheximide cs 45
COc1ccc(-c2ccc(-c3nnn(CC(=O)N4CCOCC4)n3)cc2)cc1	Cycloheximide cs 23
O=C(CCCN1C(=O)S/C(=C\C=C\c2ccccc2)C1=O)Nc1ccc(O)cc1	Shiga inhibitor 148.3, Cycloheximide cs 44.4
Nc1ccc(-c2nc3ncccc3o2)c(Cl)c1	Shiga inhibitor 60, Cycloheximide cs 31
CCCCC1(C)OC(=O)C(=Cc2ccc(-c3ccc(Cl)c(C(=O)O)c3)o2)C(=O)O1 (stereo not given)	none
CCn1cc2c(n1)-c1c(oc(C(=O)Nc3cccc(C(F)(F)F)c3)c1C)CC2	none (no result: Shiga inhibitor, Cycloheximide cs)
CCCOc1ccc(Oc2nc(NC)nc(N3CCOCC3)n2)nn1	none (no result: Shiga inhibitor, Cycloheximide cs)
CCOc1ccc(-c2csc(/C(C#N)=C\c3ccc(O)c([N+](=O)[O-])c3)n2)cc1	FMDV inh 22µM
O=C(Nc1nc2n(n1)C(c1ccc(F)cc1)C=C(c1ccc(Cl)cc1)N2)c1ccc([N+](=O)[O-])cc1 (stereo not given)	none (no result: Shiga inhibitor, Cycloheximide cs)
COc1ccc(-c2ccc(CCC(=O)O)n2NC(=O)c2cccs2)cc1	Cycloheximide cs 21.9
CCOC(=O)C1(Cc2cccc(OC)c2)CCCN(C(=O)c2cc(C)[nH]n2)C1 (stereo not given)	none
ClC1(Cl)CC1CSc1nnc(-c2ccncc2)o1 (stereo not given)	Cycloheximide cs 19
COc1ccc(OCCSc2nnc3sc4ccccc4n23)cc1	Cycloheximide cs 60 (no result: FMDV inh)
COc1ccc(CNC(=O)CCCN2C(=O)CCn3nc(-c4cn(C)c5ccccc45)cc32)cc1	none (no result: Shiga inhibitor, Cycloheximide cs)
C/C(N)=C(/C#N)C(=O)COC(=O)c1ccccc1O	Shiga inhibitor active, Cycloheximide cs 24
CC(=O)Oc1oc(-c2ccccc2)nc1C=Nc1ccccc1	Sm TGR block 17.8µM
CCOc1ccccc1NC(=O)CSc1ccc(-c2sc(C)nc2C)nn1	FMDV inh 25µM
CCOC(=O)CN1C(=O)S/C(=C\c2ccc(-c3cccc(C(=O)O)c3C)o2)C1=O	none (no result: Sm TGR block, Shiga inhibitor, Cycloheximide cs)
COc1ccccc1C(=O)N(CCC1CCCN1C)c1nc2ccccc2s1 (stereo not given)	FMDV inh inconclusive, Cycloheximide cs 25.9
COc1ccccc1-c1ccnc(-n2ncc(C(=O)NCc3ccncc3)c2C)n1	none (no result: Sm TGR block, Shiga inhibitor, Cycloheximide cs)
C#C[C@]1(O)CC[C@H]2[C@H]3CCC4=Cc5oncc5C[C@]4(C)[C@@H]3CC[C@]21C	none (no result: Sm TGR block, Shiga inhibitor, Cycloheximide cs)
Cc1cccc(C(=O)NNc2ncnc3c2cnn3-c2ccc(C)cc2C)c1	none (no result: Shiga inhibitor, Cycloheximide cs)
Cc1cc(/C=N/NC(=O)c2ccccc2F)c(C)n1-c1ccccc1	Shiga inhibitor 67.3, Cycloheximide cs 25.4
CCC(C)NC(=O)c1cnn(-c2ccc(Cl)cc2)c1C1CCN(C(=O)OC(C)(C)C)CC1 (stereo not given)	none (no result: Shiga inhibitor, Cycloheximide cs)
COC(=O)/C=C/c1ccc(-n2cncn2)cc1	Cycloheximide cs 23
O=C(CCC1CCCC1)NCc1cccs1	Cycloheximide cs 26
CC1(C)Nc2ccccc2C(=O)N1c1ccccc1	Cycloheximide cs 19 (no result: Shiga inhibitor)
CCc1nc(Oc2cccc(F)c2)c2oc3ccccc3c2n1	none (no result: Shiga inhibitor, Cycloheximide cs)
CS/C(=C\[N+](=O)[O-])Nc1ccc(F)cc1	Sm TGR block 0.25µM
O=C(CCCc1ccccc1)NCc1ccccn1	none (no result: Shiga inhibitor)
O=C(O)c1ccc(COc2ccc(/C=N/NC(=O)c3cccs3)cc2)cc1	none
COc1cccc(/C=C2\SC(=S)N(CCC(=O)Nc3ccc(O)cc3)C2=O)c1	Shiga inhibitor 47, Cycloheximide cs 30
C=CCn1c(SCC(=O)Nc2ccccc2OC)nnc1-c1ccco1	Sm TGR block 44.7µM (no result: FMDV inh)
COCCNC(=O)c1sc2nc3n(c(=O)c2c1C)CCC3	none (no result: Shiga inhibitor, Cycloheximide cs)
CN1C(=O)c2ccccc2Sc2ccc(NC(=O)N3CCN(c4ccc(F)cc4)CC3)cc21	none (no result: Shiga inhibitor, Cycloheximide cs)
O=C1C2CC=C(Cl)CC2C(=O)N1CC1Cc2ccccc2CO1 (stereo not given)	Sm TGR block 45µM
CNC(=O)Cn1c(=O)c2cccn2c2ccc(F)cc21	none (no result: Shiga inhibitor, Cycloheximide cs)
O=C(N/N=C/c1ccccc1[N+](=O)[O-])c1ccncc1	Shiga inhibitor 40, Cycloheximide cs 21
O=C(Nc1sc2c(c1C(=O)O)CCC2)c1cccc(Cl)c1	Shiga inhibitor 70, Cycloheximide cs 44
Cn1cccc1C(=O)N1CCC2(CCCN(c3ccccn3)C2)CC1	none (no result: Sm TGR block, Shiga inhibitor, Cycloheximide cs)
COc1cc(OC)c(OC)cc1/C=N/NC(=O)c1cnccn1	none (no result: Sm TGR block)
Cc1nnc(SCC(=O)c2ccc([N+](=O)[O-])cc2)s1	none
CC(=O)N1N=C(c2ccncc2)CC1c1ccccc1O (stereo not given)	none
O=[N+]([O-])c1ccc(CSc2nc3ccccc3o2)cc1	Shiga inhibitor 121, Cycloheximide cs 36
O=C(CCNS(=O)(=O)c1ccccc1)N1CCCCCC1	Cycloheximide cs 32
CCCc1nc2oc3c(Cl)ncnc3c2c2c1CCCC2	FMDV inh 14.1µM
COc1cc2c(cc1OC)C(c1ccc(F)cc1)N(c1ccc(F)cc1)C(=O)C2 (stereo not given)	none (no result: Shiga inhibitor, Cycloheximide cs)
CC/C(=N\Nc1nncc2ccccc12)c1ccc(F)cc1	Shiga inhibitor 71, Cycloheximide cs 47
CC1=CC(=O)C(C(C)C)=C/C1=N/OC(=O)c1cccc([N+](=O)[O-])c1	Sm TGR block 45µM (no result: FMDV inh)
CCn1nnc2cc(C(=O)Nc3cccc(Cl)c3)ccc21	none (no result: Shiga inhibitor, Cycloheximide cs)
CCc1nn(CC(=O)NCCCc2ccccc2)c(=O)c2cc3ccccc3n12	none (no result: Shiga inhibitor, Cycloheximide cs)
COC(=O)c1ccc2[nH]c3c(c2c1)CC(C)CC3 (stereo not given)	Shiga inhibitor 59, Cycloheximide cs 36
Oc1ccc(N2CCN(c3ncnc4sc(-c5ccccc5)cc34)CC2)cc1	FMDV inh inconclusive
CC1CCC(NC(=S)NCCN(C)C)CC1 (stereo not given)	Shiga inhibitor 45, Cycloheximide cs 23
CN(Cc1ccccc1)c1ccc(-c2nc(-c3ccccn3)no2)cc1[N+](=O)[O-]	none (no result: Shiga inhibitor, Cycloheximide cs)
Cc1cccc(C(=O)NCC(c2ccco2)N(C)C)c1 (stereo not given)	none
CCOC(=O)C(=O)N/N=C/c1ccco1	none
COC(CSc1ncnc2c1oc1nc3c(cc12)COC(C)(C)C3)OC	Sm TGR block 28µM
COCCCNC(=O)c1ccc2nc3ccccc3c(=O)n2c1	Cycloheximide cs 12.9
CCN(CC)Cc1c(O)ccc2c(=O)c(-c3ccccc3)coc12	Cycloheximide cs 31 (no result: Shiga inhibitor)
CCCCNc1nc2ccccc2[nH]1	Cycloheximide cs 22
Cc1cc(-c2nc3cc(F)ccc3s2)ccc1N	none (no result: Sm TGR block, Shiga inhibitor, Cycloheximide cs)
CCOC(=O)C1(Cc2cccc(Cl)c2)CCCN(C(=O)CCC(=O)N(C)C)C1 (stereo not given)	none
Cc1oc2ncnc(N3CCOCC3)c2c1C(=O)Nc1ccc(Br)cc1F	none (no result: Shiga inhibitor, Cycloheximide cs)
O=c1[nH]c2ccccc2nc1-c1cccs1	Shiga inhibitor 119.8, Cycloheximide cs 42.6
Cc1ccc(C2NNC(=O)C2NC(=O)c2ccccc2)cc1 (stereo not given)	Shiga inhibitor 33, Cycloheximide cs 39
